# Screening results: PubChem, several laboratories
# Sampled rows, rich in hits. Any-hit rate of the full collection: about 2.8%.
# Mcl1-Noxa inh: Mcl-1/Noxa interaction inhibition; Q07820; TR-FRET Mcl-1/Noxa peptide binding, 2 h; inhibition, % at 21.7 µM; actives 1.5% (n = 220,000);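 active means compounds that cut the protein-peptide binding signal by more than 50% relative to plate controls in a single-dose test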;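 further: His-tagged Mcl-1 with rhodamine Noxa BH3 peptide and terbium anti-His antibody; 0% = Mcl-1 plus Noxa peptide wells and 100% = peptide-only wells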
# Target sequence (Q07820 whole entry, looked up): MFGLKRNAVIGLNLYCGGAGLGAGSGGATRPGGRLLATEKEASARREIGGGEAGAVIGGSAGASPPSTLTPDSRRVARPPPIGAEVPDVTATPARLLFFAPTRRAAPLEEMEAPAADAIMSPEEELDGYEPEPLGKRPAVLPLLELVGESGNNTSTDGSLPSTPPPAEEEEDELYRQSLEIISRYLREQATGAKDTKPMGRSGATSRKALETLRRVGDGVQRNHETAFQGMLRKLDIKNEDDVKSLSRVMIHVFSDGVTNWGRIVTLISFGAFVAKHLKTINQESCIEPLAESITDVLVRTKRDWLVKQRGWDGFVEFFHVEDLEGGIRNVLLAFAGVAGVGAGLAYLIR
# Mcl1-Bid inh: disrupts binding of human Mcl-1 to Bid peptide; Q07820; TR-FRET Mcl-1/Bid-Dy647 peptide binding, 1536-well; inhibition, % at 21.7 µM; actives 0.97% (n = 220,000);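 active means compounds that cut the binding signal by more than half at the single screening dose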;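 further: His-tagged Mcl-1 with europium anti-His antibody binding Bid BH3 peptide; 0% = Mcl-1 plus peptide wells and 100% = peptide-only wells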
# TNF necrop inh: blocks TNF-alpha induced death of Jurkat FADD-/- cells. Jurkat FADD-/- TNF necroptosis rescue, ATP luminescence, 24 h; 0 = TNF only, 100 = no-TNF cells. activation (protection from cell death), % at 10 µM. actives 0.068% (n = 220,000). AID 463075;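 active means activation, meaning protection from cell death, of at least 50% relative to plate controls; inactive means activation below 50%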;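 further: necroptosis triggered by 40 ng/mL TNF-alpha added together with compound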
# Bim-Mcl-1: disrupts Bim peptide binding to human Mcl-1; Bead-based flow cytometry, Bim peptide-Mcl-1 binding; inhibition, % at 10 µM; actives 0.1% (n = 190,000); in the data active means inhibition above about 40%;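 further: 0% = no compound tracer wells and 100% = peptide blocker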
# m-calpain inh: inhibitors of pig calpain II; purified calpain II, fluorogenic peptide substrate, 30 min; inhibition, % at 16 µM; actives 0.37% (n = 220,000);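 active means inhibition above about 50%, limit read from the data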
# zVAD death inh: L929 zVAD cell death inhibition | viability rescue, % at 10 µM | actives 0.38% (n = 220,000) | L929 zVAD necroptosis rescue, ATP luminescence, 24 h; with zVAD 60 µM;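 active means activation, scaled between plate controls, above about 75%, limit read from the data; inactive means activation under that limit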;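 further: 0% = zVAD with DMSO and 100% = DMSO alone without zVAD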
# Starred values were filed as active, the others as inactive; / = not tested or not shown.
SMILES,Mcl1-Noxa inh,Mcl1-Bid inh,TNF necrop inh,Bim-Mcl-1,m-calpain inh,zVAD death inh
Cc1ccc(S(=O)(=O)Nc2cccc(-c3cn4ccsc4n3)c2)cc1,3.6,-8.8,-7.0,-3.0,-11.8,0.9
COc1ccc2c(c1)O[C@H](c1ccc3c(c1)OCO3)[C@@H](O)C2=O,5.0,-9.5,2.1,-2.0,8.7,79.4*
O=C(Cc1nnc(NC(=O)Nc2ccc(F)cc2)s1)NCc1ccccc1,6.6,-30.5,6.3,/,13.1,0.6
O=c1/c(=C\c2cccn2-c2ccccc2)sc2nc3ccccc3n12,/,-5.5,7.0,5.0,-13.7,1.6
COCCCNC(=O)C1CCCN(C(=O)Nc2ccc(OC)cc2)C1 (centres undefined),-14.7,-26.7,-0.9,-1.0,8.3,-0.3
CN(C)CCCCOc1ccccc1-c1ccccc1,25.3,73.0*,-3.0,-3.0,-12.8,0.8
Cc1ccc(S(=O)(=O)ON2C(=O)c3ccccc3C2=O)c(C)c1,70.9*,-37.3,1.3,-17.0,-10.6,0.1
CN(CC(=O)NC(=O)NC(C)(C)C)CC(=O)Nc1ccccc1Cl,22.5,-0.8,-0.1,0.0,9.6,1.6
Cc1ccc(C(=O)O)cc1-c1ccc(C=C2C(=O)c3ccccc3C2=O)o1,56.8*,-54.6,-2.9,2.0,-59.1,-1.3
COc1cccc(C2=CC(c3ccc(OC)c(OC)c3)NC(=S)N2)c1 (centres undefined),-6.5,-50.7,-4.9,/,58.6*,-0.6
Cc1cc(=O)c2ccc(C(F)(F)F)cc2[nH]1,29.8,82.7*,1.1,/,-26.0,0.4
Nc1[nH]n(-c2ccccc2)c(=O)c1N=Nc1ccccc1[N+](=O)[O-],59.7*,39.6,0.1,3.0,15.4,0.1
Cc1nn(Cc2ccc(F)cc2)c2sc(C(=O)Nc3ccc(N4CCOCC4)cc3N3CCOCC3)cc12,75.7*,-61.9,0.4,-5.0,-17.9,0.1
C=CS(=O)(=O)c1sc(Cl)c(N2CCOCC2)c1[N+](=O)[O-],67.4*,69.1*,-1.0,8.0,25.7,3.5
Cc1ccc(NS(=O)(=O)c2cc(C(=O)NCCSC3CCCCC3)ccc2C)cc1,7.3,0.5,-7.7,-1.0,56.5*,1.5
Cc1ccc(NS(=O)(=O)c2cc([N+](=O)[O-])ccc2NNC(=S)Nc2cc(C)ccc2C)c(C)c1,43.8,-39.9,-3.3,0.0,-36.3,1.0
CCOC(=O)NCc1ccc(S(=O)(=O)Nc2ccccc2C)cc1,1.7,-13.9,-1.3,1.0,-2.0,-0.2
Cn1cnnc1SCC(=O)Nc1sc2c(c1C(N)=O)CCC2,99.8*,-64.3,1.4,-1.0,-112.2,2.8
CCOC(=O)C1=NN(c2ccc(Cl)cc2)C(=O)C1,19.4,-95.7,0.4,/,-14.5,0.1
CC(C)n1c(O)c(N=NC(=O)CNC(=O)CCc2ccccc2)c2ccccc21,18.0,-4.0,-1.3,/,66.4*,-0.4
CC1CCCCN1Cc1cnc(Cl)s1 (centres undefined),9.0,-28.0,-1.9,-2.0,58.5*,0.0
O=S(=O)(N/N=C/c1ccc2c(c1)OCCO2)c1ccccc1,4.6,-63.5,-1.8,0.0,19.4,0.0
O=c1cc(N2CCCCC2)c(-c2ccccc2)nn1Cc1ccccc1Cl,7.2,3.3,-6.0,0.0,22.6,0.4
O=C(COc1ccccc1F)Nc1nnc(-c2ccncc2)s1,20.4,5.1,1.7,-5.0,-166.8,0.1
CC1CCc2c(sc(NC(=O)CSc3ncnc4c3cnn4-c3ccccc3Cl)c2C#N)C1 (centres undefined),-1.2,-10.1,1.1,-5.0,-45.2,0.8
SMILES,Mcl1-Noxa inh,Mcl1-Bid inh,TNF necrop inh,Bim-Mcl-1,m-calpain inh,zVAD death inh
Cc1ccc(-c2cc(-c3ccc(F)cc3)c(C#N)c(N)n2)o1,46.1,0.5,-0.4,-3.0,-377.5,/
Cc1ccc(NS(=O)(=O)c2cc([N+](=O)[O-])ccc2NNC(=S)Nc2cccc(Cl)c2)c(C)c1,87.7*,45.6,-2.2,0.0,43.8,1.2
O=C(Oc1ccc(NC2=C(Cl)C(=O)c3ccccc3C2=O)cc1)c1ccc([N+](=O)[O-])cc1,92.2*,70.3*,-30.4,-2.0,-19.8,2.5
N#Cc1c2nc3ccccc3nc2n2cc(NC(=O)c3ccc(F)cc3)ccc12,111.3*,86.0*,-5.0,12.0,-68.1,0.4
COc1ccc(OC)c(NC(=O)COC(=O)c2c3c(nc4ccccc24)CCCC3)c1,9.3,-3.2,-13.0,-2.0,3.8,-0.6
Nc1ccc(N2CCCCC2)cc1N1CCCCC1,75.7*,-14.9,-14.0,0.0,14.9,0.1
Cc1cc(C(=O)CSc2nnc(-c3ccccc3)n2C)c(C)n1C,16.9,-99.4,-0.8,-4.0,-17.6,0.1
O=C(CSc1ccccn1)Nc1ccc2ccccc2c1,2.8,-1.9,2.2,0.0,1.7,0.8
CCN(c1ccccc1)S(=O)(=O)c1ccc(C(=O)NCCCn2ccnc2)cc1,-15.1,-8.0,0.2,-2.0,-8.0,1.1
Cc1ccc(SCc2cc(=O)n3ccsc3n2)c(C)c1,14.9,-6.0,-3.1,-4.0,-29.4,0.1
O=C(Cn1c(=O)sc2ccccc21)Nc1ccc(S(=O)(=O)N2CCCC2)cc1,15.0,34.5,0.9,-3.0,54.0*,-0.4
COc1ccc(/C=C2\SC(=S)NC2=O)cc1OS(=O)(=O)c1ccc(NC(C)=O)cc1,34.2,-2.7,0.4,-11.0,-63.6,3.4
CC(C)(C)c1ccc(C(=O)Nc2ccc(CN3CCS(=O)(=O)CC3)cc2)cc1,8.9,-7.0,-22.9,/,-38.9,61.9
CC(C)c1ccc(S(=O)(=O)N2CCN(CCC(=O)Nc3ccc(N(C)C)cc3)CC2)cc1,71.8*,-32.9,0.5,0.0,-12.5,0.3
Cc1ccc(C(=O)N[C@H](C(=O)OCc2cc(=O)n3c(n2)sc2ccccc23)C(C)C)cc1,57.5*,-8.8,0.5,-3.0,-48.1,2.1
CN(C)c1ccc(NC(=O)Nc2csc3ccccc23)cc1,57.3*,-8.1,5.1,/,27.2,14.8
CCOC(=O)C(C(=O)OCC)c1cc(Br)c2noc3c2c1C(=O)c1ccccc1-3,57.0*,-14.3,-16.3,42.0*,-102.8,36.9
CNc1cccccc1=S,57.9*,-93.1,-4.7,0.0,-23.3,1.1
CCOC(=O)c1ccc(NC(=O)C(=O)NCC2(c3ccc(OC)cc3)CCOCC2)cc1,-5.5,-11.1,0.2,/,21.1,1.4
Cc1snc(SCC(=O)c2ccc([N+](=O)[O-])cc2)c1C#N,66.4*,-33.8,-2.0,-6.0,-53.8,0.6
CCCCCn1c(N)c(-c2nc3ccccc3o2)c2c([N+](=O)[O-])nn(CC)c(=O)c21,97.3*,60.5*,2.0,2.0,-10.7,0.3
COc1cccc(C(=O)Nc2ccc(NC(C)=O)cc2)c1,1.0,-24.9,-0.3,0.0,-7.1,0.0
CCCCCCC(=O)Oc1ccc(N2C(=O)CCC2=O)cc1,55.2*,5.3,-1.1,2.0,8.1,2.1
